These results are taken from ChEMBL document CHEMBL1961873, “Compounds: GSK PKIS; Assays: Nanosyn kinase panel” (2012).

For assay [1], the target named is T1, Serine/threonine-protein kinase TBK1 (Homo sapiens) (UniProt Q9UHD2).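 Also: values are mean inhibition of TBK1, screened as part of the GSK published kinase inhibitor set.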
T1 sequence (whole entry): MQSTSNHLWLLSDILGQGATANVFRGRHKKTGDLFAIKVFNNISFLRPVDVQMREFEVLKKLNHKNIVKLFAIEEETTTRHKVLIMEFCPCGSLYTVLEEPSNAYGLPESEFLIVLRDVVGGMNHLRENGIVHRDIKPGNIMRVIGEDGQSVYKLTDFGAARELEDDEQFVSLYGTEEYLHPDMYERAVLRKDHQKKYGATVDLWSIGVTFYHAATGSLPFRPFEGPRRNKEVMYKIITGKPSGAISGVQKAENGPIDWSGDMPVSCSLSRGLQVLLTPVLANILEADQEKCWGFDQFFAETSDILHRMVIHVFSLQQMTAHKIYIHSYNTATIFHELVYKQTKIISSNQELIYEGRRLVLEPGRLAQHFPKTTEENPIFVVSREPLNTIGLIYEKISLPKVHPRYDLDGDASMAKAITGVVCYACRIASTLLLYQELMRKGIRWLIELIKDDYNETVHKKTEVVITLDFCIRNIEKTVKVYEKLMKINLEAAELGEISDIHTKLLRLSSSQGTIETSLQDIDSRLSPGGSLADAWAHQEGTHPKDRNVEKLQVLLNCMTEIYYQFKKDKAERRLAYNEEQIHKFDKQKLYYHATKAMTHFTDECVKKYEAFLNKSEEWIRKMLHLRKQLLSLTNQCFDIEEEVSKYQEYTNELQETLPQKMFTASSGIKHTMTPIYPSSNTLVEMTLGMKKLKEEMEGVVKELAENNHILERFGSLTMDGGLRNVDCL
The following applies: at 1 µM.

Assay [2] concerns the target T2, Testis-specific serine/threonine-protein kinase 1 (Homo sapiens) (UniProt Q9BXA7).
T2 sequence (whole entry): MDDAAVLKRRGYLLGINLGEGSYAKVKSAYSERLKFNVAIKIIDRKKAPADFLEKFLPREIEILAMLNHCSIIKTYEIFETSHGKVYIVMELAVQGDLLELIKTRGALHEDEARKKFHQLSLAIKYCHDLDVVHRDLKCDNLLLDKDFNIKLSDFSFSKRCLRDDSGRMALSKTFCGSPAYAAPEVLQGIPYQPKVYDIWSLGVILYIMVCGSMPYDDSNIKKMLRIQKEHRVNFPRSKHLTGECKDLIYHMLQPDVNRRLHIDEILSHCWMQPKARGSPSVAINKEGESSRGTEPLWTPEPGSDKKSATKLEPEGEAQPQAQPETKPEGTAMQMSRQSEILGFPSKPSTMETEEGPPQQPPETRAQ
The following applies: at 0.1 µM.

Assay [3] concerns the target T2, Testis-specific serine/threonine-protein kinase 1 (Homo sapiens). The following applies: at 1 µM.
Assay [4] addresses T3, Testis-specific serine/threonine-protein kinase 2 (Homo sapiens) (UniProt Q96PF2).
T3 sequence (whole entry): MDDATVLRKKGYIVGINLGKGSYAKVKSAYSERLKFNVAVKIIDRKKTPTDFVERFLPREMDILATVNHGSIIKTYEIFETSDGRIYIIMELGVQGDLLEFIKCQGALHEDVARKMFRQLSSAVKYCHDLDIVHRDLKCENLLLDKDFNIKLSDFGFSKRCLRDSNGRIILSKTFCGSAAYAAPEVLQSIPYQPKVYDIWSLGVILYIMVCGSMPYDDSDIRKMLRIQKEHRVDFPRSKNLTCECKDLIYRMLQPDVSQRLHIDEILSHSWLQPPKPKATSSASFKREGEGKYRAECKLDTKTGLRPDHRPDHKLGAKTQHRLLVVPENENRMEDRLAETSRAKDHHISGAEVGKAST
The following applies: at 0.1 µM.

Assay [5] deals with T3, Testis-specific serine/threonine-protein kinase 2 (Homo sapiens). The following applies: at 1 µM.
Assay [6] has as its target Casein kinase I isoform alpha (Homo sapiens) (UniProt P48729). The following applies: at 0.1 µM.
The target is the same in assay [7]. The following applies: at 1 µM.
Assay [8] addresses Casein kinase I isoform gamma-1 (Homo sapiens) (UniProt Q9HCP0). The following applies: at 0.1 µM.
Assay [9] shares this target. The following applies: at 1 µM.
The target of assay [10] is Casein kinase I isoform gamma-2 (Homo sapiens) (UniProt P78368). The following applies: at 0.1 µM.
Assay [11] shares this target. The following applies: at 1 µM.
The target in assay [12] is Casein kinase I isoform gamma-3 (Homo sapiens) (UniProt Q9Y6M4). The following applies: at 0.1 µM.
Assay [13] shares this target. The following applies: at 1 µM.
Assay [14] concerns the target Cyclin-dependent kinase 1 (Homo sapiens) (UniProt P06493). The following applies: at 0.1 µM.
For assay [15] the target is unchanged. The following applies: at 1 µM.
Assay [16] deals with Cyclin-dependent kinase 2 (Homo sapiens) (UniProt P24941). The following applies: at 0.1 µM.
Assay [17] has the same target. The following applies: at 1 µM.
Assay [18] has the same target. The following applies: at 0.1 µM. This is another data set of the same source.
The target is the same in assay [19]. The following applies: at 1 µM. The source holds these as a separate data set.
For assay [20], the target named is CDK3/Cyclin E (Homo sapiens) (UniProt P24864+Q00526). The following applies: at 0.1 µM.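 Also: reported percentages are mean inhibition values.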
Chain of CDK3/Cyclin E (Homo sapiens) (P24864 whole entry, looked up): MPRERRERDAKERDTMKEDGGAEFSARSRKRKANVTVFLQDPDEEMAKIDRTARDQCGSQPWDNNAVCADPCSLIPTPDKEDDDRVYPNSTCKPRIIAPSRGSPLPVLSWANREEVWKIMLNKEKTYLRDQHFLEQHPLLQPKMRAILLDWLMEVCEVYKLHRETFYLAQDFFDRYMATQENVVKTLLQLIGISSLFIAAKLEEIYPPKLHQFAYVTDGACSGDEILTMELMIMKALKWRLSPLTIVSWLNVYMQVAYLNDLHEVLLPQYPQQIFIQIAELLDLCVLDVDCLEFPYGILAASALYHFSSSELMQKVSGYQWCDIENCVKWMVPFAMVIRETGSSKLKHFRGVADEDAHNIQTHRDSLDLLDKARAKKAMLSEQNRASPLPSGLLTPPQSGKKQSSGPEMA
Chain of CDK3/Cyclin E (Homo sapiens) (Q00526 whole entry, looked up): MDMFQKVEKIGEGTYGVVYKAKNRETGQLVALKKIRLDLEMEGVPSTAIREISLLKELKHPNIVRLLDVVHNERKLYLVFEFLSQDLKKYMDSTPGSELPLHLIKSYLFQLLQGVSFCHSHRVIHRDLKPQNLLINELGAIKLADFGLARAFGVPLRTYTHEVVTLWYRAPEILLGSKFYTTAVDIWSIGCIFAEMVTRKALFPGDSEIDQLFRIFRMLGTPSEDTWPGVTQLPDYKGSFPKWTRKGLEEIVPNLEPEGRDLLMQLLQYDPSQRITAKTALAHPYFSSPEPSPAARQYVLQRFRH

Chain of Casein kinase I isoform alpha (Homo sapiens) (P48729 2-337 limits assumed): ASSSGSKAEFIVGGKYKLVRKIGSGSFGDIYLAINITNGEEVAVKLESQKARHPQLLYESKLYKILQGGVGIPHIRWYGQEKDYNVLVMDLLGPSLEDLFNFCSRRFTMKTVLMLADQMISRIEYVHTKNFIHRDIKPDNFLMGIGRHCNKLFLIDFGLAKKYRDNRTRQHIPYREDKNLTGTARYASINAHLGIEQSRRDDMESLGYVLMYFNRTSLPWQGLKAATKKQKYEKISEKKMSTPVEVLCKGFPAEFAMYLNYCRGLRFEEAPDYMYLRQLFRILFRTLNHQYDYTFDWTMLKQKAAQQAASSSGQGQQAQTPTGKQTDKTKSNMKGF
Chain of Casein kinase I isoform gamma-3 (Homo sapiens) (Q9Y6M4 whole entry, looked up, canonical isoform): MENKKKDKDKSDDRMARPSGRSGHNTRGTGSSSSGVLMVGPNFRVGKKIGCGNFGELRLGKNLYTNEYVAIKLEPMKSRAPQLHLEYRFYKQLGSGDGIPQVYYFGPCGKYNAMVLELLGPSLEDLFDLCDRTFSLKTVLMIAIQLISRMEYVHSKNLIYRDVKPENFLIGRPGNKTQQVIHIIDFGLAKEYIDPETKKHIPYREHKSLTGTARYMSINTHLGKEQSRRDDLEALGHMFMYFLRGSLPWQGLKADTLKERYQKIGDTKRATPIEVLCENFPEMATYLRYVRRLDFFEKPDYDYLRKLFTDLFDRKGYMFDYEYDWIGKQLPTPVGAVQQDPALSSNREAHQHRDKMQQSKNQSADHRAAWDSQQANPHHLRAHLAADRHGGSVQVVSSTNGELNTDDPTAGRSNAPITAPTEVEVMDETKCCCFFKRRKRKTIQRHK
Chain of Casein kinase I isoform gamma-1 (Homo sapiens) (Q9HCP0 whole entry, looked up, canonical isoform): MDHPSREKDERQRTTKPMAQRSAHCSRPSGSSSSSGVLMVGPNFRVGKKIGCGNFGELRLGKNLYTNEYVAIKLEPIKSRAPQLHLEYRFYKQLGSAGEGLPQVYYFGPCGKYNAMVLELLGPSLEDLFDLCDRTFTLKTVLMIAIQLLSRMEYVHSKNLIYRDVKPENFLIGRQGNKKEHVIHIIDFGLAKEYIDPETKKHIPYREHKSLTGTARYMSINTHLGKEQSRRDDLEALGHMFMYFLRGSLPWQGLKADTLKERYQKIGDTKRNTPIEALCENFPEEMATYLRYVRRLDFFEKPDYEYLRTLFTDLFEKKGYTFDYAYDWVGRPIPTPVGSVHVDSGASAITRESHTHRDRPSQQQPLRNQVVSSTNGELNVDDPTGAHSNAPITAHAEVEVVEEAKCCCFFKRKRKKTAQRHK
Chain of Casein kinase I isoform gamma-2 (Homo sapiens) (P78368 whole entry, looked up, canonical isoform): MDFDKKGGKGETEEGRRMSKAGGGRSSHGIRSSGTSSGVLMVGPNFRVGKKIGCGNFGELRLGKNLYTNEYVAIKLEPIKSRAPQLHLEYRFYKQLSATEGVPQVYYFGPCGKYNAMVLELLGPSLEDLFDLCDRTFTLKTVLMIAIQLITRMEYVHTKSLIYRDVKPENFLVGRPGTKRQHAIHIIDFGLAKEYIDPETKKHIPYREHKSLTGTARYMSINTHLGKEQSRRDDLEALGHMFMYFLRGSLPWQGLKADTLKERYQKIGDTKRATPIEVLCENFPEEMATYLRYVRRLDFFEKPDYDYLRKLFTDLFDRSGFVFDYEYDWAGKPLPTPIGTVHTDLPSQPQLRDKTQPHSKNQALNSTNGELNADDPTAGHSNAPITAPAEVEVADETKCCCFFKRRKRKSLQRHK
Chain of Cyclin-dependent kinase 1 (Homo sapiens) (P06493 whole entry, looked up): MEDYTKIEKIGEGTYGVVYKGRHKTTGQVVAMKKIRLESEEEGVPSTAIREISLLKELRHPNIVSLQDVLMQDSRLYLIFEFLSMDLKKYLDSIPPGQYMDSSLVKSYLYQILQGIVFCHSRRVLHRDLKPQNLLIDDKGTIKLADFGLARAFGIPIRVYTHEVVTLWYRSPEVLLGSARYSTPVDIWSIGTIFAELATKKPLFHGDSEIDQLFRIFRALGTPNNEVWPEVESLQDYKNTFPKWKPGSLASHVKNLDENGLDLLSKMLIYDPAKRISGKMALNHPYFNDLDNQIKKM

In the case of `O=C1NC(=O)C(N2CCc3ccccc32)=C1c1ccc(Cl)cc1`, the inhibition – broadly, the relative decrease from the control value, in per cent – was determined as 5.62% in assay [1]; 3.65% in [2]; 2.94% in assay [3]; 1.38% in assay [4]; 0.39% in assay [5]; 4.4% in [6]. The inhibition in assay [7] is 5.22%; in assay [8], 4.48%; in [9], 5.14%; in [10], 2.83%; in [11], 5.08%; in assay [12], 4.47%. Moreover, the inhibition is 3.56% in assay [13]; 1.77% in assay [14]; 3.26% in [15]; -1.05% in [16]; 0.31% in assay [17]; 5.31% in assay [18]. In addition, the inhibition in [19] was 6.11%; in assay [20] it was 3.85%.

As to `NCc1ccc(-c2nc(-c3ccc(Cl)c(O)c3)c(-c3ccncc3)[nH]2)cc1`, the inhibition in assay [1] was 1.76%; in assay [2], 0.52%; in assay [3], 0.46%; in [4] it was -0.98%; in [5] it was -1.3%; in assay [6] it was 3.06%. The inhibition stood at 15.7% in assay [7]; 0.41% in assay [8]; 2.73% in assay [9]; 0.27% in [10]; 2.74% in [11]; 0.3% in [12]. In addition, the inhibition is 3.09% in assay [13]; 1.68% in [14]; 3.12% in assay [15]; 1.79% in assay [16]; 0.56% in [17]; 1.58% in assay [18]. Also, the inhibition stood at 2.98% in assay [19] and 0.9% in [20].

As to `NC(=O)c1cccc(Nc2nccc(Nc3cccc4[nH]ncc34)n2)c1`, the inhibition is 26.1% in assay [1]; -0.96% in assay [2]; 15.6% in assay [3]; -1.7% in assay [4]; -1.85% in assay [5]; 1.36% in assay [6]. Further, the inhibition in [7] is 1.87%; in assay [8] it was -2.71%; in [9], 5.27%; in assay [10], -1.57%; in [11] it was 1.89%; in assay [12] it was -2.55%. Moreover, the inhibition in assay [13] was determined as 9.56%; in assay [14] it was 1.69%; in [15], 14.5%; in assay [16], 10.3%; in [17], 59.9%; in [18], 3.38%. For the same compound, the figures for the inhibition in assay [19] and in [20] were 34.2% and 1.14%, respectively.

`O=C(Nc1n[nH]c2nc(-c3ccco3)c(Br)cc12)C1CC1`: the inhibition was 4.8% in [1]; 4.63% in assay [2]; 1.5% in assay [3]; -0.36% in [4]; -1.08% in assay [5]; 1.36% in assay [6]. Moreover, the inhibition in [7] was 3.16%; in [8], 3.71%; in assay [9], 2.78%; in assay [10], 2.3%; in assay [11], 2.51%; in assay [12], 2.64%. The inhibition was found to be 0.87% in [13]; 0.89% in assay [14]; 5.15% in [15]; 3.87% in assay [16]; 28.4% in assay [17]; 3.75% in [18]. Further, the inhibition in [19] amounted to 9.11%; in assay [20], 3.8%.

As to `COc1ccc(COc2ccc(Cc3cnc(N)nc3N)cc2OC)cc1`, the inhibition is 2.86% in assay [1]; 0.44% in assay [2]; -1.27% in assay [3]; -0.95% in assay [4]; -0.65% in assay [5]; 0.49% in assay [6]. Moreover, the inhibition in [7] is 0.48%; in assay [8] it was -0.8%; in [9], -0.45%; in [10], -2.36%; in [11], 0.05%; in assay [12], -0.67%. Moreover, the inhibition in assay [13] came out at 0.85%; in assay [14], 1.89%; in [15], 1.42%; in [20], 2.3%.

In the case of `NC(=O)c1ccc(-c2nc(-c3ccccn3)c(-c3ccc4c(c3)OCO4)[nH]2)cc1`, the inhibition turned out to be 2.25% in assay [1]; 2.68% in assay [2]; 0.88% in assay [3]; 1.76% in [4]; 0.84% in assay [5]; 13.1% in assay [6]. Moreover, the inhibition in assay [7] was determined as 48.5%; in assay [8] it was 1.97%; in [9] it was 4.22%; in assay [10] it was 1.5%; in assay [11], 3.29%; in assay [12] it was 1.05%. Also, the inhibition in assay [13] was determined as 5.91%; in [14], 0.26%; in assay [15] it was 2.49%; in assay [20] it was 3.35%.

For the compound `COc1ccc2cc(-c3c(-c4ccncc4)nc(-c4ccc([S+](C)[O-])cc4)n3C)ccc2c1` (configuration not stated), the inhibition was 3.63% in assay [1]; 3.26% in assay [2]; 1.1% in [3]; -0.32% in assay [4]; -0.74% in assay [5]; 1.18% in assay [6]. The inhibition was found to be 3.66% in assay [7]; 3.32% in [8]; 2.97% in [9]; 2% in assay [10]; 2.6% in assay [11]; 1.16% in assay [12]. For the same compound, the inhibition in [13] worked out at 3.28%; in assay [14], 0.99%; in assay [15] it was 2.01%; in assay [16], 1.21%; in assay [17], 1.86%; in [18], 3.23%. Further, the inhibition worked out at 3.44% in assay [19] and 4.02% in assay [20].
